# The entries come from a sample that favours hits as a whole. The hit rate among all sequences tested is not known here. A number with no mark means an inactive call.
# Tested on: T1, Caupolican (Caup) homeodomain DNA-binding domain
# T1 sequence: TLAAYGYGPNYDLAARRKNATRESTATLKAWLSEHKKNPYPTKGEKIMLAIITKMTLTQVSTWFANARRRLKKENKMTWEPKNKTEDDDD
# Assay: PBM E-score (8-mer, recovered from the published 9-mer minima) (E-score (dimensionless, -0.5 to 0.5)); Drosophila protein; higher = stronger relative binding preference, active = 0.31 or more
# Method: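 Protein binding microarray (PBM): in vitro transcribed/translated Caupolican (Caup) homeodomain DNA-binding domain (residues 214-303) applied at 100 nM to a universal 8-mer PBM array (Agilent AMADID 015681). The 8-mer enrichment score (E-score, range -0.5 to 0.5) was computed, and each 9-mer score is the minimum E-score of its two constituent 8-mers. The E-score is the same for a 9-mer and its reverse complement; 0.31 is the stated binding threshold.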
row,Sequence,PBM E-score
1,CATGGGGG,-0.157
2,CGTAAATC,-0.00723
3,CGGTGTTC,0.157
4,CTCGACTC,-0.0783
5,GTTGTCTA,0.321 (active)
6,CAATACAC,0.271
7,ACCATGCT,0.14
8,ATATGTTC,0.347 (active)
9,ACGTTACA,0.282
10,CGTGTTAA,≥ 0.33 (active)
11,GAGAATCA,-0.0157
12,GGTAAACA,0.213
13,ATAGCTTG,0.0692
14,AGGGTTGG,-0.0294
15,AATTAACC,0.0386
16,ACAGTACT,0.18
17,CTACACAC,0.175
18,ACGTGGCG,-0.111
19,AGGACAAG,0.254
20,TACTAACA,0.253
21,ACTACCAA,0.167
22,AATCCCCC,-0.256
23,CATGTTCC,0.409 (active)
24,ATACATCA,0.334 (active)
25,ATTGTTTA,0.186
26,ATCCCATC,-0.00982

row,Sequence,PBM E-score
1,GACGCGTC,-0.0916
2,AATGTCGG,0.119
3,GCACATCA,0.0977
4,AACAAACA,0.338 (active)
5,TGTCAACA,≥ 0.324 (active)
6,GATGTTAA,0.28
7,AGAGATGA,-0.00602
8,CACCGAAC,0.0165
9,CAGGGGAC,-0.193
10,CAATTACC,-0.00996
11,CGTGTCGA,0.281
12,CTACATTC,0.119
13,AACCAGGA,0.0369
14,CCATGCAC,-0.0759
15,ACAAGAAG,0.183
16,CTTATACA,0.11
17,AGAACAGG,0.139
18,AGCCAGGG,-0.276
19,ATATATCG,0.0746
20,ATCCTTCG,-0.116
21,GAAGAGGA,-0.161
22,ATATACAG,0.186
23,AACATAGT,0.287
24,CGCCTAAA,-0.117
25,CATGTCAA,0.422 (active)
26,ACACGACC,0.215

row,Sequence,PBM E-score
1,CTAACATC,0.208
2,ACAATCCG,0.117
3,ATCTACAC,0.227
4,ATTGCCAG,-0.0611
5,GCATGTGA,0.176
6,CATCTTGC,0.0649
7,GACAAAAC,0.137
8,CCGCGTCC,-0.087
9,ACGTATTG,0.151
10,GATTACCA,0.0721
11,ATGTCACC,0.279
12,ACTGTAAA,0.154
13,CATATGTC,0.277
14,ATCGTGTA,0.407 (active)
15,CGCTTCAA,-0.0124
16,AGTACAGC,0.167
17,AACACATT,0.264
18,AGTTACAA,0.295
19,GACAGCAC,0.0877
20,GGATCGCA,0.00822
21,TAACACGA,0.323 (active)
22,ACACGGTA,0.327 (active)
23,GTGTTTTA,0.213
24,ATGAGCTC,-0.0796
25,ATGGACGG,-0.0288
26,CCATCCCC,-0.241

row,Sequence,PBM E-score
1,GAACATGC,0.354 (active)
2,TATACACA,0.289
3,TAATGTGA,0.141
4,ATACATGC,0.374 (active)
5,ACCGTGTA,0.359 (active)
6,AGCATGTC,0.376 (active)
7,CGACAAGA,0.317 (active)
8,TATATACA,0.355 (active)
9,CATGTTTA,0.399 (active)
10,ACACATGA,0.265
11,CGAACATC,0.279
12,CGTATGTA,0.289
13,ACATGGAA,0.296
14,CCCGCTAA,-0.182
15,TATGTACA,0.427 (active)
16,AACGTGTA,0.371 (active)
17,CTACACAA,0.288
18,AAGTTACC,0.148
19,AGATATCC,0.0875
20,CGACCCGA,-0.151
21,GTCTTGCA,0.0651
22,CTGTCACA,0.167
23,GGATATCA,0.0642
24,AAGCTGTG,0.00524
25,CAGTTAGA,-0.0838
26,CTTGTTCA,0.33 (active)

row,Sequence,PBM E-score
1,CACGGGAA,-0.0415
2,GAGAACAC,0.236
3,AGCGACAC,0.188
4,ATATACAT,0.367 (active)
5,GCACACCC,-0.143
6,AGACCGGG,-0.179
7,GCCACCTA,-0.192
8,GTACAAGA,0.418 (active)
9,CCGATCGA,-0.133
10,CTGTGTAA,0.294
11,ACTTTACC,0.122
12,CCCGTTAC,0.0202
13,CAACATAC,0.302
14,CTCTAAAG,-0.0918
15,CCCTAGCG,-0.171
16,CTCGACAC,0.105
17,CAACGCAA,0.0313
18,CGTACTAG,0.107
19,AACACAAC,≥ 0.339 (active)
20,TCATGACA,0.313 (active)
21,CATGAACG,0.0839
22,CAGAACAG,0.0845
23,CAACTCTA,-0.0633
24,TACATCGA,0.314 (active)
25,AACACAAA,0.207
26,AGGTCAAA,-0.0266

row,Sequence,PBM E-score
1,AGAACAAT,0.21
2,ACTGTTCA,0.0851
3,CGTGTAGC,0.276
4,GCTCCATA,-0.111
5,ACTCTCGC,-0.115
6,ATGTTGAC,0.322 (active)
7,CTAGTACA,0.337 (active)
8,GGACATGA,0.304
9,AGACAACC,0.201
10,AATGTCCA,0.251
11,GAAACATA,0.258
12,AGTAACAA,0.266
13,ATACATCC,0.276
14,TAAAAAGA,0.0988
15,AACAGGGG,0.0757
16,CACATTAC,0.141
17,GTTGGATA,0.0774
18,CTAGAATC,0.0169
19,AGGTACTG,0.0558
20,ACCCGGGC,-0.196
21,AATATGTG,0.259
22,CTAACACA,0.276
23,AATTAAGG,0.0103
24,ATACACGA,0.33 (active)
25,AACCCGCG,-0.0635
26,AGTTACCA,0.113

row,Sequence,PBM E-score
1,ACATGCCT,0.254
2,CGCCCCTA,-0.159
3,AGACATGA,0.341 (active)
4,CTGACAGC,-0.0248
5,GAATTACA,0.29
6,AGGTGTAA,0.2
7,CCCGTGTC,0.145
8,CCAAAAAG,-0.00726
9,AAGGACTA,0.0433
10,CTTTTCGC,-0.012
11,AAGGCGCG,-0.205
12,ACCCAACT,-0.0182
13,GTGTACGA,0.226
14,AATCTTAG,-0.0734
15,GAGTGTAA,0.11
16,CATAGCCG,-0.0066
17,ATAGGCCC,-0.176
18,GGGTCTGA,-0.193
19,CTAGTACC,0.201
20,TAACATAA,0.327 (active)
21,ATGTTATC,0.351 (active)
22,CATGTACG,0.409 (active)
23,ATAAGGAA,0.0175
24,GGTGTATA,0.133
25,ACCAGTTC,-0.0567
26,AAAGGTTG,-0.00255

row,Sequence,PBM E-score
1,AGAACAAG,0.329 (active)
2,ACATGCTA,0.352 (active)
3,TAGTTTAA,0.218
4,AGCGAGCT,-0.108
5,ATCTTCGG,0.00377
6,TAAGTAAA,0.0166
7,AGGACCTG,-0.102
8,ACGCAATG,0.0404
9,GTTATGTA,0.276
10,CTGTATAC,0.246
11,CTCATGTA,0.377 (active)
12,AGTTGTCG,0.235
13,ACCTTCGT,-0.0522
14,AAAGAAGC,-0.0635
15,AATGTCAA,0.235
16,CCAATGGA,-0.156
17,ACAAGTAA,0.331 (active)
18,CATGTTGC,0.279
19,CCAGAGAG,-0.172
20,ATACACAT,0.311 (active)
21,CGACATGA,0.395 (active)
22,ACCCCGCA,-0.142
23,ACTAAACC,0.00838
24,AGATGCTA,0.0221
25,ACATGTCT,0.417 (active)
26,CTGGCCAG,-0.181

row,Sequence,PBM E-score
1,AATCGTGT,0.324 (active)
2,GTAGACAA,0.313 (active)
3,GTATACAA,0.318 (active)
4,CTATGACA,0.223
5,GATATGTA,0.321 (active)
6,ACACGGTG,0.307
7,CATATCGG,0.0413
8,ATTAACTC,0.0863
9,GCAGTGAC,-0.0444
10,CGTACAAA,0.18
11,CGCACAAC,0.0805
12,AGACACAT,0.213
13,CCTGTTAA,0.188
14,GCTGCCGA,-0.282
15,CTTGTAAC,0.424 (active)
16,TCCAGTCA,-0.102
17,GTATAAGA,0.112
18,ACATGAAC,0.372 (active)
19,CACTGAAG,-0.0338
20,AAGGCTCA,-0.107
21,ATGTATGG,0.157

# From the supplement of paper PMC3724861
